# Records with an inconclusive call do not appear. A call without a number means that no potency is given here. Active and inactive are the calls of the source. Unless noted, calls come from the whole dose curve; as a rule, active = well fitted curve in the direction sought with a large enough effect; inconclusive = small, poorly fitted or top-dose-only effect, or another doubt; inactive = no such curve, though single readings can be large; an effect the other way counts as inactive or inconclusive.
# Legend:
# CAOV3 = test: Primary qHTS to identify gynecologic anti-cancer compounds using libraries of approved drugs and bioactive compounds (AID 1345084); details: Gynecologic cancer cell panel viability, ATPlite luminescence, 48 h; series mostly up to 57.5 µM; note: nearly all actives have a fitted effect of over 55% in size
# How it was run: (§1)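 In this quantitative HTS, cell killing is estimated from loss of ATP-dependent luciferase light. Cells see five compound concentrations over a 48 h exposure.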
# SKOV3 = test: as above; details: Gynecologic cancer cell panel viability, ATPlite luminescence, 48 h; series mostly up to 57.5 µM
# How it was run: as §1
# [1] = target: Cytochrome P450 2C9 (Homo sapiens) (UniProt P11712); test: Cytochrome P450 family 2 subfamily C member 9 (CYP2C9) small molecule antagonists: luciferase biochemical (cell-free) qHTS assay (AID 1645842; active = well fitted curve in the direction sought with a large enough effect in the repeat runs; an effect the other way counts as inactive or inconclusive; note: nearly all actives have a fitted effect of over 55% in size; note: potency is the fitted concentration of half-maximal effect)
# How it was run: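 P450-Glo CYP2C9 system: proluciferin substrate with enzyme in mix containing 0.4% BSA, 10 min at room temperature, then NADPH regeneration solution added and incubated 1 h at 37C. Detection reagent stopped reaction; luminescence read after 20 min as RLU.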
# [2] = Primary fluorescence-based thiol-reactive (MSTI) qHTS assay for identification of artifact compounds. (AID 1845221); note: nearly all actives have a fitted effect of over 65% in size; note: potency is the fitted concentration of half-maximal effect
# How it was run: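 One-hour, room-temperature, dark incubation of compound with 4 uM MSTI in PBS (pH 7.4, 2% DMSO) precedes a fluorescence read at 525 nm excitation, 598 nm emission; Hill-equation fitting yields concentration-response values.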
# [3] = target: Cytochrome P450 2D6 (Homo sapiens) (UniProt P10635); test: Cytochrome P450 family 2 subfamily D member 6 (CYP2D6) small molecule antagonists: luciferase biochemical (cell-free) qHTS assay (AID 1645840; active = well fitted curve in the direction sought with a large enough effect in the repeat runs; an effect the other way counts as inactive or inconclusive; note: nearly all actives have a fitted effect of over 55% in size; note: potency is the fitted concentration of half-maximal effect)
# How it was run: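 P450-Glo CYP2D6 system: proluciferin substrate converted by enzyme to luciferin, read by luminescence proportional to activity. Enzyme-substrate mix with compound 10 min at room temperature, then NADPH regeneration 1 h before detection reagent.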
# [4] = P-glycoprotein substrates identified in KB-8-5-11 adenocarcinoma cell line, qHTS therapeutic library screen (AID 1346987); note: potency is the fitted concentration of half-maximal effect; nearly all actives have a fitted effect of over 65% in size
# How it was run: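 Compounds are pinned in dose-response onto KB-8-5-11 cells (500 cells/well, colchicine-free medium) and left 72 h at 37 degree C. CellTiter-Glo luminescence then yields AC50 values.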
# [5] = qHTS to identify inhibitors of the type 1 interferon - major histocompatibility complex class I in skeletal muscle: primary screen against the NCATS Mechanism Interrogation Plate v5.0 (MIPE) Libary (AID 1347411); note: nearly all actives have a fitted effect of over 65% in size
# How it was run: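 Luminescence from CRISPR HiBit-tagged endogenous HLA-B in human myoblasts reported MHC class I level after 24 h of IFN-beta (4 ng/ml) plus compound. Compounds ran as 11-point 1:3 series, top 46 uM final.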
# [6] = qHTS drug screen for cell cycle checkpoint inhibitors in PARPi-resistant BRCA-mutant ovarian cancer cell lines. (AID 1963452; calls by dose curve); details: PEO1/OlaR viability, CellTiter-Glo luminescence, 96 h, stronger effect = lower value
# How it was run: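 PEO1, PEO4 and PEO1/OlaR ovarian cancer cells, 600 per well, exposed 96 h at 37C to a dilution series. Viability read by CellTiter-Glo luminescence, normalized to DMSO and empty wells; activity summarized as Z-AUC.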
# [7] = target: N-terminal Xaa-Pro-Lys N-methyltransferase 1 (Homo sapiens) (UniProt Q9BV86); test: Confirmatory qHTS for Inhibitors of N-terminal methyltransferase 1 (NTMT1): MTaseGlo Assay (AID 1645874);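 note: luminescence from SAH made as NTMT1 methylates SPKRIA peptide using SAM; nearly all actives have a fitted effect of over 65% in size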
# How it was run: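 Room-temperature NTMT1 reaction, 30 min, with 100 uM SAM and 1 uM SPKRIA substrate; enzyme 125 nM. Read-out: MTase-Glo luminescence, normalized to no-enzyme and DMSO controls.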
# [8] = test system: Zika virus NS2B-NS3 protease (linked construct); test: 384 well plate NINDS Rhodamine confirmatory qHTS for Zika virus inhibitors (AID 1347164)
# How it was run: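 Fluorescence at 485/538 nm was measured 25 minutes after adding 10 microM Ac-LKRR-Rd substrate, in the dark at room temperature. The protease (5, 30 or 60 nM final) had been preincubated ~15 minutes with compound; aprotinin as control.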
# [9] = Drug repurposing screens with cells derived from glioblastoma tumor samples (AID 1345199); details: GBM patient neurospheres viability, ATP luminescence, 48 h; note: nearly all actives have a fitted effect of over 40% in size; note: potency is the fitted concentration of half-maximal effect
# How it was run: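 Primary testing used CD133+ neurospheres from four GBM patients, seven concentrations, 48 h exposure and ATP-based viability; confirmation added three slower-growing patient lines.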
# Sequence of Cytochrome P450 2D6 (Homo sapiens) (P10635 whole entry, looked up): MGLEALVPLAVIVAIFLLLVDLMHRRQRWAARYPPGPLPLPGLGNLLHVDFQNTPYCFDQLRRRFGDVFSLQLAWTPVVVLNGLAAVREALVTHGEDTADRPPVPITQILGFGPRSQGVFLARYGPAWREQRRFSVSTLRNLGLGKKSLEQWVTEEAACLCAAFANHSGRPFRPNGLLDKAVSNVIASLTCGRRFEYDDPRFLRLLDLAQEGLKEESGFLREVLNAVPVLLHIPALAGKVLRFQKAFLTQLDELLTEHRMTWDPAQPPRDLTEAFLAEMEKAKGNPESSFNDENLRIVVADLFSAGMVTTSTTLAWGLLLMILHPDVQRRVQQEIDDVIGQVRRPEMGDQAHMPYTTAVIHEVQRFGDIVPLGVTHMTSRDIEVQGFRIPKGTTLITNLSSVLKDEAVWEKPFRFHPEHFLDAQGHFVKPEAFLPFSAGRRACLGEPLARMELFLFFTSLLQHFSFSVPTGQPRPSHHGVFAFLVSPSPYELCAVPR
# Sequence of Cytochrome P450 2C9 (Homo sapiens) (P11712 whole entry, looked up): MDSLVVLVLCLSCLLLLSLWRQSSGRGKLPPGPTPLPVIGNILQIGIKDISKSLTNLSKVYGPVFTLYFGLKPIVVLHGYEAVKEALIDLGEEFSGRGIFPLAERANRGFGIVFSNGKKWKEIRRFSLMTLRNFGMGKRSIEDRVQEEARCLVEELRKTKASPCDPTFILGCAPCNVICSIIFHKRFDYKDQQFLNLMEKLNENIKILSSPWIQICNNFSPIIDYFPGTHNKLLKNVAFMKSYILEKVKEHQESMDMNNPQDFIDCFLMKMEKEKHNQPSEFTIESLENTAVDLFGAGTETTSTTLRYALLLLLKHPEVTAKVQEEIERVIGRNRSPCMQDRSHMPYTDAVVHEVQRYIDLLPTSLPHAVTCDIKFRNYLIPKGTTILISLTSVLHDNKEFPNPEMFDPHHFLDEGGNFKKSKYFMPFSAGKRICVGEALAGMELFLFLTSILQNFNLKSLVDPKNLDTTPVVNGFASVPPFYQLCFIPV
# Sequence of N-terminal Xaa-Pro-Lys N-methyltransferase 1 (Homo sapiens) (Q9BV86 whole entry, looked up): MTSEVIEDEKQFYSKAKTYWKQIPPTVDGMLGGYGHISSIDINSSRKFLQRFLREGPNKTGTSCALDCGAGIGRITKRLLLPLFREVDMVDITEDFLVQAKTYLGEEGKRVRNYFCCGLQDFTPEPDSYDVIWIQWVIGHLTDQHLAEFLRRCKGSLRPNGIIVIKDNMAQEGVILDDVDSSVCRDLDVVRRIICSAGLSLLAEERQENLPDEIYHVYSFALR
smiles,measurement,setting,value
C=C1C(=O)O[C@@H]2/C=C(/C)CC3C=C(C[C@H](OC(=O)/C(C)=C\C)[C@@H]12)C(=O)O3 (stereo partly specified),Potency,CAOV3,inactive
same,Potency,SKOV3,inactive
COc1cc(-c2cc(-c3cccc(O)c3)cnc2N)cc(OC)c1OC,Potency,[1],0.849 µM (active)
same,Potency,[2],inactive
same,Potency,CAOV3,inactive
Cc1nnsc1C(=O)Nc1ccc(-n2nc(C(F)(F)F)cc2C(F)(F)F)cc1,Potency,[3],10.7 µM (active)
same,Potency,[1],15.1 µM (active)
same,Potency,[2],inactive
same,Potency,CAOV3,inactive
same,Potency,SKOV3,inactive
O=C(Nc1cccc(C(F)(F)F)c1)c1ccccc1NCc1ccncc1,Potency,[2],inactive
same,Potency,CAOV3,inactive
CCC(=O)Nc1cccc(Oc2nc(Nc3ccc(N4CCN(C)CC4)cc3OC)ncc2Cl)c1,Potency,[4],16.4 µM (active)
same,Potency,[5],inactive
same,Potency,[1],6.74 µM (active)
same,Potency,[2],1.89 µM (active)
same,Z-AUC,[6],-0.15 (inactive)
same,Z-AUC,[6]; measured here: PEO1 parental Z-AUC,0.187
same,Z-AUC,[6]; measured here: PEO4 Z-AUC,0.383
CN(C)CC(=O)Nc1ccc2[nH]c(=O)c3ccccc3c2c1,Potency,[3],inactive
same,Potency,[1],13.5 µM (active)
same,Potency,[2],inactive
same,Potency,SKOV3,inactive
CC1(C)SC2C(NC(=O)[C@H](NC(=O)N3CCNC3=O)c3ccccc3)C(=O)N2C1C(=O)O (stereo partly specified),Potency,[2],inactive
same,Potency,CAOV3,inactive
Fc1ccccc1CNCc1ccc(-c2ccnc3[nH]ccc23)cc1,Potency,[4],11.6 µM (active)
same,Potency,[3],0.477 µM (active)
same,Potency,[1],inactive
same,Potency,[7],inactive
same,Potency,[2],inactive
same,Potency,SKOV3,inactive
C[C@@H](CN1CCC(n2c(=O)[nH]c3cc(Cl)ccc32)CC1)NC(=O)c1ccc2ccccc2c1,Potency,[4],18.4 µM (active)
same,Potency,[3],10.7 µM (active)
same,Potency,[1],0.239 µM (active)
same,Potency,[2],inactive
same,Potency,SKOV3,inactive
C[C@H](NC(=O)C(C)(C)Oc1ccc(C(F)(F)F)cn1)[C@@H](Cc1ccc(Cl)cc1)c1cccc(C#N)c1,Potency,[4],14.6 µM (active)
same,Potency,[3],1.9 µM (active)
same,Potency,[2],inactive
same,Potency,CAOV3,inactive
CC[C@H](C)[C@H]1O[C@]2(CC[C@@H]1C)C[C@@H]1C[C@@H](C/C=C(\C)[C@@H](O[C@H]3C[C@H](OC)[C@@H](O[C@H]4C[C@H](OC)[C@@H](O)[C@H](C)O4)[C@H](C)O3)[C@@H](C)/C=C/C=C3\CO[C@@H]4[C@H](O)C(C)=C[C@@H](C(=O)O1)[C@]34O)O2,Potency,[8],inactive
same,Potency,SKOV3,inactive
same,"activity, negative = cell killing","[9]; at 46.1 µM (top of the series), tumour line C",-34.4% (inactive)
same,Potency,[9]; tumour line A,1.12 µM (active)
same,Potency,[9]; tumour line B,3.98 µM (active)
same,Potency,[9]; tumour line D,2.82 µM (active)
